Reference: PubChem BioAssay (Tox21)
Where “and” joins values, the source holds several entries; their conditions need not be identical. Equal entries are not always repeated. Results filed as inconclusive are left out. A call without a number means that no potency is given here. Where a structure was tested more than once in an assay, its records may differ in their call. Calls of active or inactive are those of the source. Unless noted, calls come from the whole dose curve; as a rule, active = well fitted curve in the direction sought with a large enough effect in the repeat runs; inconclusive = weak or mixed curves; inactive = no such curve, though single readings can be large; an effect the other way counts as inactive or inconclusive.

What was measured:
[1] = qHTS assay for small molecules that induce genotoxicity in human embryonic kidney cells expressing luciferase-tagged ATAD5 (AID 651632); note: nearly all actives have a fitted effect of over 15% in size
Summary of the method: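 Luminescence read-out: after 16 hr compound exposure at 37C, ATAD5-luciferase HEK293T cells received Amplite, 30 min RT, then CCD imaging. A rise in signal marks genotoxic stress.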

[2] = qHTS assay for small molecule agonists of the p53 signaling pathway - cell viability (AID 651633; calls by dose curve;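 note: p53RE-bla HCT reporter cells with a stable beta-lactamase p53 reporter; series mostly up to about 83 µM; nearly all actives have a fitted effect of over 30% in size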)
Summary of the method: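 p53RE-bla cells were treated with compound for 16 hours at 37 C. Cytotoxicity was then measured as CellTiter-Glo luminescence after 30 min at room temperature.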

[3] = qHTS assay for small molecules that induce genotoxicity in human embryonic kidney cells expressing luciferase-tagged ATAD5 - cell viability (AID 651634; calls by dose curve; note: nearly all actives have a fitted effect of over 25% in size)
Summary of the method: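 HEK293T ATAD5-luc cells, 2,000/well; compound 15.5 hr, 37C/5% CO2; CellTiter-Fluor 30 min, 37C; fluorescence read.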

[4] = qHTS assay for small molecule disruptors of the mitochondrial membrane potential - cell viability (AID 720634; calls by dose curve; note: nearly all actives have a fitted effect of over 20% in size; note: potency is the fitted concentration of half-maximal effect)
Summary of the method: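 Luminescence from CellTiter-Glo (ATP content) gave viability in HepG2 cells, read in the same wells as the MMP dye assay after 1 hr compound exposure at 37 C.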

[5] = qHTS assay for small molecule disruptors of the mitochondrial membrane potential (AID 720635); note: potency is the fitted concentration of half-maximal effect
Summary of the method: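 HepG2 cells exposed to compound 1 hr at 37C, then Mito-MPS dye 30 min. Ratio read of aggregate (540/590 nm) versus monomer (490/535 nm) fluorescence.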

[6] = qHTS assay to test for compound auto fluorescence at 590 nm (red) in HepG2 cells (AID 720674)
Summary of the method: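 HepG2 cells, 2,000 per well in MEM with 10% FBS, attached overnight at 37 C, then got 23 nL compound or DMSO. After 1 hr at 37 C, 5% CO2, red fluorescence was read at 540/590 nm against Rose Bengal sodium as reference.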

[7] = qHTS assay to test for compound auto fluorescence at 535 nm (green) in HepG2 cells (AID 720675)
[8] = qHTS assay to test for compound auto fluorescence at 460 nm (blue) in HEK293 cells (AID 720678)
Summary of the method: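 Blue read-out at excitation 405 nm and emission 460 nm follows overnight compound exposure of HEK293 cells at 37C in 5% CO2. Activity is given as auto fluorescence equivalency to triamterene.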

[9] = qHTS assay to test for compound auto fluorescence at 590 nm (red) in HEK293 cells (AID 720679)
Summary of the method: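 Red channel, Ex/Em 540/590nm; signal expressed as equivalency to Rose Bengal sodium. HEK293, 2,000 cells/well, 10% dialyzed FBS; 23 nL compound pinned after 4-5 hr attachment; overnight 37C/5% CO2 before reading.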

[10] = qHTS assay to test for compound auto fluorescence at 535 nm (green) in HEK293 cells (AID 720680)
[11] = qHTS assay to test for compound auto fluorescence at 460 nm (blue) in HEK293 cell free culture (AID 720681)
Summary of the method: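 Compounds were added to cell-free DMEM with 10% FBS and fluorescence read directly. The blue channel used 405 nm excitation and 460 nm emission, with triamterene as the reference fluorophore.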

[12] = qHTS assay to test for compound auto fluorescence at 535 nm (green) in HEK293 cell free culture (AID 720682)
Summary of the method: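 Steps: dispense DMEM/10% FBS into empty wells; pin in compound or DMSO; measure fluorescence at 485/535 nm. Values are fluorescein equivalents.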

[13] = qHTS assay to test for compound auto fluorescence at 590 nm (red) in HEK293 cell free culture (AID 720683)
Summary of the method: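 Cell-free wells of DMEM with 10% FBS received compound, and intrinsic fluorescence was read at excitation/emission 540/590 nm. Values expressed as equivalence to Rose Bengal sodium.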

[14] = qHTS assay to test for compound auto fluorescence at 590 nm (red) in HepG2 cell free culture (AID 720684)
Summary of the method: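 Auto fluorescence equivalency versus Rose Bengal sodium, red channel Ex/Em 540/590 nm; compounds in cell-free MEM/10% FBS; DMSO vehicle control.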

[15] = qHTS assay to test for compound auto fluorescence at 460 nm (blue) in HepG2 cell free culture (AID 720685)
Summary of the method: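 Cell-free plates of MEM plus 10% FBS received 23 nL compound or DMSO vehicle; blue-channel (405/460 nm) intensity scored against triamterene as reference fluorophore.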

[16] = qHTS assay to test for compound auto fluorescence at 535 nm (green) in HepG2 cell free culture (AID 720686)
[17] = qHTS assay to test for compound auto fluorescence at 460 nm (blue) in HepG2 cells (AID 720687)
Summary of the method: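 HepG2 cells in MEM with 10% FBS, attached overnight at 37 C, were exposed to compound or DMSO for 1 hr at 37 C, 5% CO2. Blue fluorescence was read at 405/460 nm, with triamterene as reference fluorophore.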

[18] = qHTS assay to identify small molecule antagonists of the glucocorticoid receptor (GR) signaling pathway - cell viability counter screen (AID 720693); note: nearly all actives have a fitted effect of over 55% in size; note: potency is the fitted concentration of half-maximal effect
[19] = qHTS assay for small molecule agonists of the p53 signaling pathway (AID 651631; calls by dose curve; note: nearly all actives have a fitted effect of over 15% in size)
Summary of the method: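 HCT-116 p53RE-bla reporter line, 16 h compound treatment at 37 °C, then fluorescence after 2 h with B/G FRET substrate.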

[20] = target: Glucocorticoid receptor (Homo sapiens) (UniProt P04150); assay: qHTS assay to identify small molecule agonists of the glucocorticoid receptor (GR) signaling pathway (AID 720691; active = well fitted activation curve with a large enough effect in the signal ratio in the repeat runs, not every such curve was filed as active; the % refers to the signal ratio)
Sequence of Glucocorticoid receptor (Homo sapiens) (P04150 whole entry, looked up): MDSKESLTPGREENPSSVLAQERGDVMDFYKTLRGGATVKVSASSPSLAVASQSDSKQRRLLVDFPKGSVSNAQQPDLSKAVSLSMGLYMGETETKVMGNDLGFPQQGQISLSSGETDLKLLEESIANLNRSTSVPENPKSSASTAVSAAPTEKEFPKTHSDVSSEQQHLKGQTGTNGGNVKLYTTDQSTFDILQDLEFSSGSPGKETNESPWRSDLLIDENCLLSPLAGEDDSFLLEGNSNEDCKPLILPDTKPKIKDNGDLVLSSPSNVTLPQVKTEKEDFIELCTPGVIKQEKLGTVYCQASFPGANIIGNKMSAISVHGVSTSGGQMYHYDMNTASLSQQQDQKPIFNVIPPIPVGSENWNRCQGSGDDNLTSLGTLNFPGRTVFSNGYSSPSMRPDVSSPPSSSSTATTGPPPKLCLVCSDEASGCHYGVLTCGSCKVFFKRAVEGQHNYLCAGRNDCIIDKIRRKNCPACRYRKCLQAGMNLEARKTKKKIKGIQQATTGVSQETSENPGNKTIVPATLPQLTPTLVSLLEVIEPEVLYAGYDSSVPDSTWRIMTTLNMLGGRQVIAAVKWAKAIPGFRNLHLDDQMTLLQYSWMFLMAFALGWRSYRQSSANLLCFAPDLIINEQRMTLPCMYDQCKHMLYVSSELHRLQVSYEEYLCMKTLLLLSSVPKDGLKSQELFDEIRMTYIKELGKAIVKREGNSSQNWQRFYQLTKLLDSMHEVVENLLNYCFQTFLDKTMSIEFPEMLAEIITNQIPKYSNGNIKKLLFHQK
Summary of the method: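 HeLa GR-bla reporter line; cells pre-incubated 4 h, compound in DMSO 18 h at 37 C; LiveBLAzer B/G FRET substrate 2 h RT; fluorescence intensity read-out.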

SMILES | outcome [1] | Potency [2] | Potency [3] | Potency [4] | Potency [5] | outcome [6] | outcome [7] | outcome [8] | outcome [9] | outcome [10] | outcome [11] | outcome [12] | outcome [13] | outcome [14] | outcome [15] | outcome [16] | outcome [17] | Potency [18] | Potency [19] | outcome [20]
CCCC[N+]1(C)CCCCC1 | inactive | inactive | inactive | inactive | inactive | inactive | inactive | inactive | inactive | inactive | inactive | inactive | inactive | inactive | inactive | inactive | inactive | inactive | – | –
Nc1ccccc1 | inactive | inactive | inactive | inactive | inactive | inactive | inactive | inactive | inactive | inactive | inactive | inactive | – | inactive | inactive | inactive | inactive | inactive | inactive | inactive
CCCC[N+]1(C)CCCC1 | inactive | inactive | inactive | inactive | inactive | inactive | inactive | inactive | inactive | inactive | inactive | inactive | – | inactive | inactive | inactive | inactive | inactive | inactive | –
C1CCC(NC2CCCCC2)CC1 | inactive | inactive | inactive | inactive | inactive | inactive | inactive | inactive | inactive | inactive | inactive | inactive | inactive | inactive | inactive | inactive | inactive | inactive | inactive | inactive
COCC(=O)N(c1c(C)cccc1C)C(C)C(=O)OC (configuration not stated) | inactive | inactive | inactive | inactive | inactive | inactive | inactive | inactive | inactive | inactive | inactive | inactive | – | inactive | inactive | inactive | inactive | inactive | inactive | –
CCNc1nc(Cl)nc(NCC)n1 | inactive | inactive | inactive | inactive | inactive | inactive | inactive | inactive | inactive | inactive | inactive | inactive | – | inactive | inactive | inactive | inactive | inactive | inactive | inactive
CC[n+]1ccccc1 | inactive | inactive | inactive | inactive | inactive | inactive | inactive | inactive | inactive | inactive | inactive | inactive | inactive | inactive | inactive | inactive | inactive | inactive | – | –
CCCC[n+]1ccccc1C | inactive | inactive | inactive | inactive | inactive | inactive | inactive | inactive | inactive | inactive | inactive | inactive | – | inactive | inactive | inactive | inactive | inactive | – | –
CCCCCCCCCCn1cc[n+](C)c1 | inactive | inactive | inactive | inactive | – | inactive | inactive | inactive | inactive | inactive | inactive | inactive | inactive | inactive | inactive | inactive | inactive | 49.5 µM (active) and 40 µM (active) and 48.9 µM (active) | – | inactive
CC(=O)O | – | inactive | inactive | – | – | inactive | inactive | inactive | inactive | inactive | inactive | inactive | inactive | inactive | inactive | inactive | inactive | inactive | – | –
CCCCCCCCCCCC(=O)O | inactive | inactive | inactive | inactive | inactive | inactive | inactive | inactive | inactive | inactive | inactive | inactive | – | inactive | inactive | inactive | inactive | inactive | – | –
Cc1cc(Cl)ccc1N | inactive | inactive | inactive | inactive | inactive | inactive | inactive | inactive | inactive | inactive | inactive | inactive | – | inactive | inactive | inactive | inactive | inactive | – | inactive
CCCCCC[n+]1ccccc1 | inactive | inactive | inactive | inactive | 61.7 µM (active) and inactive | inactive | inactive | inactive | inactive | inactive | inactive | inactive | – | inactive | inactive | inactive | inactive | inactive | – | –
O=S(=O)(O)O | – | – | inactive | inactive | inactive | inactive | inactive | inactive | inactive | inactive | inactive | inactive | – | inactive | inactive | inactive | inactive | inactive | – | –
C=CCOC(Cn1ccnc1)c1ccc(Cl)cc1Cl (configuration not stated) | inactive | inactive | inactive | inactive | – | inactive | inactive | inactive | inactive | inactive | inactive | inactive | – | inactive | inactive | inactive | inactive | inactive | – | inactive
CCC[N+]1(C)CCCC1 | inactive | inactive | inactive | inactive | inactive | inactive | inactive | inactive | inactive | inactive | inactive | inactive | – | inactive | inactive | inactive | inactive | inactive | – | –
CCCC[n+]1ccc(C)cc1 | inactive | inactive | inactive | inactive and 48.3 µM (active) | – | inactive | inactive | inactive | inactive | inactive | inactive | inactive | – | inactive | inactive | inactive | inactive | inactive | – | –
O=c1nc(O)n(Cl)c(=O)n1Cl | inactive | – | inactive | inactive | inactive | inactive | inactive | inactive | inactive | inactive | inactive | inactive | inactive | inactive | inactive | inactive | inactive | inactive | – | inactive
CCCCn1cc[n+](C)c1C | inactive | inactive | inactive | inactive | inactive | inactive | inactive | inactive | inactive | inactive | inactive | inactive | – | inactive | inactive | inactive | inactive | inactive | – | –
